Laboratory results published in PubChem BioAssay (Tox21).
“And” between values parts separate entries of the source, which are not always exact repeats. Identical values can stand only once. Results filed as inconclusive are left out. Entries that show only a call come without a potency. Some compounds were tested as several samples or in several runs, with calls that do not always agree. The source made the active and inactive calls. Unless noted, calls follow the shape of the full dose curve.

Experiments:
[1] = Nuclear factor erythroid 2-related factor 2/antioxidant responsive element (Nrf2/ARE) small molecule agonists: qHTS cell viability counter screen in human keratinocytes (AID 1919968; active = well fitted curve in the direction sought with a large enough effect in the repeat runs; an effect the other way counts as inactive or inconclusive; also: nearly all actives have a fitted effect of over 55% in size; also: potency is read from the fitted curve at half-maximal effect)
In short: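 Stably transfected HaCaT (KeratinoSens), 1,500/well. Test agents in DMSO were applied for 23 h, 37 C/5% CO2. CellTiter-Fluor was incubated 1 h before the fluorescence read.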

[2] = target: Gonadotropin-releasing hormone receptor (Homo sapiens) (UniProt P30968); assay: Human gonadotropin-releasing hormone receptor (GnRHR) small molecule agonists, calcium flux assay in GnRHR-HEK293 cells (AID 1920063); also: nearly all actives have a fitted effect of over 35% in size; also: potency is read from the fitted curve at half-maximal effect
In short: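 Stable human GnRHR HEK293 line. 18 h plating, then calcium dye for 1 h at 37 C. Agonist-mode compound addition from DMSO stocks; fluorescence monitored 3 min.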

[3] = target: KiSS-1 receptor (Homo sapiens) (UniProt Q969F8); assay: Human kisspeptin (KISS1R) small molecule agonists, calcium flux assay in KISS1R-HEK293 cells (AID 1920064; active = well fitted curve in the direction sought with a large enough effect in the repeat runs; an effect the other way counts as inactive or inconclusive)
In short: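 After overnight (18 h) culture at 37 C/5% CO2, human KISS1R-HEK293 cells received calcium dye for 1 h, then test compound; emission at 540 nm (excitation 480 nm) was tracked for 3 min.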

[4] = G protein-coupled receptor (GPCR) small molecule agonists, calcium flux assay: HEK293 wild type cell line counter screen (AID 1920065)
In short: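 Following 18 h incubation at 37 C/5% CO2, plates got calcium dye for 1 h; compounds, ATP or DMSO were then pinned in and fluorescence followed kinetically (480/540 nm).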

[5] = p53 small molecule agonists, cell-based qHTS assay with human liver microsomes (AID 1963577)
In short: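 Compounds act here after metabolic activation: human liver microsomes and NADPH, both at 0.5 mg/mL final, were co-added to p53RE-bla cells. Incubation ran 16 h at 37 C, followed by LiveBLAzer detection.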

[6] = p53 small molecule agonists, cell-based qHTS assay with rat liver microsomes (AID 1963578)
In short: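 Read-out is beta-lactamase reporter fluorescence (LiveBLAzer, 2 h, room temperature, dark) in p53RE-bla cells treated 16 h at 37 C with compound, rat liver microsomes and NADPH, both 0.5 mg/mL final.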

[7] = p53 small molecule agonists, cell-based qHTS assay with human liver microsomes: qHTS cell viability counter screen (AID 1963579); also: nearly all actives have a fitted effect of over 45% in size; also: potency is read from the fitted curve at half-maximal effect
In short: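 Cells carrying the p53 response-element beta-lactamase reporter are treated for 16 h at 37 C with test compounds in the presence of human liver microsomes and NADPH (both 0.5 mg/mL final); ATP-based CellTiter-Glo luminescence then reports viability.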

[8] = p53 small molecule agonists, cell-based qHTS assay with rat liver microsomes: qHTS cell viability counter screen (AID 1963580); also: nearly all actives have a fitted effect of over 45% in size; also: potency is read from the fitted curve at half-maximal effect
In short: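 Cytotoxicity counter screen: intracellular ATP read by CellTiter-Glo luminescence in the p53 reporter wells. HCT-116 p53RE-bla cells were treated for 16 h at 37 C alongside rat liver microsomes and NADPH, each 0.5 mg/mL final.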

[9] = p53 small molecule agonists, cell-based qHTS assay: qHTS cell viability counter screen (AID 1963581); also: nearly all actives have a fitted effect of over 45% in size; also: potency is read from the fitted curve at half-maximal effect
In short: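 qHTS counter screen: 16 h compound exposure at 37 C of p53RE-bla HCT-116 cells (4,000 per well, seeded 5 h prior), cell viability by ATP luminescence.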

[10] = p53 small molecule agonists, cell-based qHTS assay (AID 1963582; active = well fitted activation curve with a large enough effect in the signal ratio in the repeat runs, not every such curve was filed as active; the % refers to the signal ratio; also: potency is read from the fitted curve at half-maximal effect)
In short: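 Measured: fluorescence from cleaved LiveBLAzer substrate. System: p53RE-bla cells, 16 h compound treatment at 37 C, 2 h substrate step at room temperature.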

[11] = target: 5-hydroxytryptamine receptor 2A (Homo sapiens) (UniProt P28223); assay: 5-hydroxytryptamine receptor 2A (HTR2A) small molecule antagonists, cell-based qHTS assay (AID 1963586); also: nearly all actives have a fitted effect of over 45% in size; also: potency is read from the fitted curve at half-maximal effect
In short: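 CHO cells stably expressing human HTR2A were plated for 18 h at 37 C, then loaded with calcium dye for 1 h. Compounds were preincubated 5 min at room temperature before DOI (4 nM solution) was added. Kinetic fluorescence was read for 3 min.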

[12] = target: 5-hydroxytryptamine receptor 2A (Homo sapiens) (UniProt P28223); assay: 5-hydroxytryptamine receptor 2A (HTR2A) small molecule agonists, cell-based qHTS assay (AID 1963587); also: nearly all actives have a fitted effect of over 30% in size
In short: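 Kinetic calcium-flux fluorescence (2 min, 1 sec intervals) after compound addition in agonist mode. HTR2A-CHO cells were cultured 18 h, then dye-loaded 1 h at 37 C.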

[13] = target: Muscarinic acetylcholine receptor M1 (Homo sapiens) (UniProt P11229); assay: Cholinergic receptor muscarinic 1 (CHRM1) small molecule antagonists, cell-based qHTS assay (AID 1963588); also: nearly all actives have a fitted effect of over 40% in size
In short: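 Compounds were tested at 15 concentrations in three independent runs. Dye-loaded CHRM1-CHO cells were exposed 5 min at room temperature before stimulation by acetylcholine added at 50nM. Intracellular calcium was read kinetically on FDSS for 3 min.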

[14] = target: Muscarinic acetylcholine receptor M1 (Homo sapiens) (UniProt P11229); assay: Cholinergic receptor muscarinic 1 (CHRM1) small molecule agonists, cell-based qHTS assay (AID 1963589); also: nearly all actives have a fitted effect of over 35% in size
In short: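 Kinetic fluorescence (1 s intervals) of calcium-sensitive dye in human M1 CHO cells after compound addition; cells pre-incubated 18 h at 37 C/5% CO2 and dye-loaded 1 h.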

[15] = cAMP Responsive Elements (CRE) small molecule agonists, cell-based qHTS assay (AID 1963590)
In short: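 Test agents in DMSO were incubated 3 h at 37 C/5% CO2 with CRE-bla HEK 293T cells seeded 18 h earlier; LiveBLAzer B/G FRET substrate was added and read after 2 h at room temperature.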

[16] = cAMP Responsive Elements (CRE) small molecule antagonists, cell-based qHTS assay (AID 1963591; active = well fitted inhibition curve with a large enough effect in the signal ratio in the repeat runs, not every such curve was filed as active; the % refers to the signal ratio)
In short: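 Reporter line CRE-bla HEK 293T in dialyzed-FBS DMEM; cells preincubated 18 h, treated 3 h with compound plus NKH477 (0.25 uM final); LiveBLAzer FRET, 2 h RT.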

[17] = target: Beta-2 adrenergic receptor (Homo sapiens) (UniProt P07550); assay: Adrenergic beta2 receptor (ADRB2) small molecule antagonists, cell-based qHTS assay (AID 1963592); also: series mostly up to about 92 µM; nearly all actives have a fitted effect of over 50% in size
In short: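 Assay format: CHO-ADRB2 cells, 18-20hr seeding at 37C/5% CO2, then compound plus 1nM isoproterenol agonist mix for 0.5hr RT. Homogeneous time-resolved fluorescence cAMP detection after 1hr, expressed as 665/615 nm ratio.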

[18] = target: D(2) dopamine receptor (Homo sapiens) (UniProt P14416); assay: Dopamine D2 receptor (DRD2) small molecule agonists, cell-based qHTS assay (AID 1963594); also: nearly all actives have a fitted effect of over 35% in size
In short: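 cAMP accumulation in DRD2-HEK293 cells measured by HTRF after 1 h detection; compounds added 10 min before NKH477 (200nM […]) forskolin-analogue stimulation, 30 min at room temperature, with Ro20-1724 present at 0.1 mM final.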

[19] = target: D(2) dopamine receptor (Homo sapiens) (UniProt P14416); assay: Dopamine D2 receptor (DRD2) small molecule antagonists, cell-based qHTS assay (AID 1963595; active = well fitted inhibition curve with a large enough effect in the signal ratio in the repeat runs, with a control signal flat; the % refers to the signal ratio; also: potency is read from the fitted curve at half-maximal effect)
In short: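 Antagonist mode in DRD2-HEK293 cells: after compound addition with 0.1 mM Ro20-1724, cells received quinpirole (12 nM) and NKH477 (200 nM) for 30 min at room temperature; HTRF cAMP read after 1 h detection.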

[20] = target: Beta-2 adrenergic receptor (Homo sapiens) (UniProt P07550); assay: Adrenergic beta2 receptor (ADRB2) small molecule agonists, cell-based qHTS assay (AID 1963593);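 also: CHO cells stably overexpressing human ADRB2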
In short: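 CHO cells stably over-expressing ADRB2 were plated overnight at 37C, then dosed with compounds plus a stimulation mix containing 100uM IBMX and 25uM Ro-20-1724 for 0.5hr at room temperature. cAMP was measured by HTRF competition, 1hr.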

Sequence of 5-hydroxytryptamine receptor 2A (Homo sapiens) (P28223 whole entry, looked up): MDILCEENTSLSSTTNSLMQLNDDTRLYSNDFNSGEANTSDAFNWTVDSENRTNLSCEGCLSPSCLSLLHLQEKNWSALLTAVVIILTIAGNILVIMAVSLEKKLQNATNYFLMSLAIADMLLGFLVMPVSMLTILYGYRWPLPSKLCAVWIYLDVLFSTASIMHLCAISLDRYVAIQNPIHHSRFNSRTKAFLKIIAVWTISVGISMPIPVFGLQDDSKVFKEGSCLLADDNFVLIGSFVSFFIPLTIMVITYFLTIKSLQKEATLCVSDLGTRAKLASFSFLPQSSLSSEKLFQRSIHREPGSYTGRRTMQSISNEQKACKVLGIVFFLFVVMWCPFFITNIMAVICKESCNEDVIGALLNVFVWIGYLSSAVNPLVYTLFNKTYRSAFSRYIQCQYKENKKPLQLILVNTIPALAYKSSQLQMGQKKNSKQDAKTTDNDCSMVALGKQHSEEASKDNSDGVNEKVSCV
Sequence of KiSS-1 receptor (Homo sapiens) (Q969F8 whole entry, looked up): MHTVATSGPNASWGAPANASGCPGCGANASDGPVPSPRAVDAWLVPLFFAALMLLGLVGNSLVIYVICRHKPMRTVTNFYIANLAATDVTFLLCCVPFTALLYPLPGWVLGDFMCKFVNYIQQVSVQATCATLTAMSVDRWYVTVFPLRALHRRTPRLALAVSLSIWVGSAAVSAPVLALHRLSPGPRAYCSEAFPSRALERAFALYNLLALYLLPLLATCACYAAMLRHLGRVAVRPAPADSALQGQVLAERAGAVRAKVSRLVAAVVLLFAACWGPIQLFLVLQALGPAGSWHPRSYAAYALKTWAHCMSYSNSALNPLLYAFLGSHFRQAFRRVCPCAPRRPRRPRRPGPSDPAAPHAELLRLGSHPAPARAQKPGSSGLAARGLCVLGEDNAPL
Sequence of Beta-2 adrenergic receptor (Homo sapiens) (P07550 whole entry, looked up): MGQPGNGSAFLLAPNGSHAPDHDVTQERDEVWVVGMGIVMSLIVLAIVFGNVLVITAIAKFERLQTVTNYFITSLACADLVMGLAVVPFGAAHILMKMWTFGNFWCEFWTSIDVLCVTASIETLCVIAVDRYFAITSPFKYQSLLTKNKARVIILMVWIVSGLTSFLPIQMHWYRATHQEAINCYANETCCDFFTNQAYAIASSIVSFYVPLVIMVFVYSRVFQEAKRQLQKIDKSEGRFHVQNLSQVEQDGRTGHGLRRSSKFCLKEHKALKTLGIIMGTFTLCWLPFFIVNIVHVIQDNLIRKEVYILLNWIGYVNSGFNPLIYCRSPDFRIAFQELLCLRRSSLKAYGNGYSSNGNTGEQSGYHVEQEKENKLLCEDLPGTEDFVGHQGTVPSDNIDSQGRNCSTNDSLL
Sequence of Muscarinic acetylcholine receptor M1 (Homo sapiens) (P11229 whole entry, looked up): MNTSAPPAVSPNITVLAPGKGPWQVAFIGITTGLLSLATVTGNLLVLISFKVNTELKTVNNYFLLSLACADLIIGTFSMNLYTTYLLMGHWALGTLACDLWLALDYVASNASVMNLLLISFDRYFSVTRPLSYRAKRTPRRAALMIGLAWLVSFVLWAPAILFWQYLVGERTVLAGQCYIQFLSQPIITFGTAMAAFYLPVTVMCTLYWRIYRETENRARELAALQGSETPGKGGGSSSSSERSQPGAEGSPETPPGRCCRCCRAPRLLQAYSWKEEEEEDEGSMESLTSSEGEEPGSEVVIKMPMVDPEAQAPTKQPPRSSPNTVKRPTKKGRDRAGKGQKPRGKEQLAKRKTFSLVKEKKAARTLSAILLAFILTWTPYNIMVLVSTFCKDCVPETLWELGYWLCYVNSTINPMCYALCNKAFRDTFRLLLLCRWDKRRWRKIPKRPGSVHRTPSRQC
Sequence of Gonadotropin-releasing hormone receptor (Homo sapiens) (P30968 whole entry, looked up): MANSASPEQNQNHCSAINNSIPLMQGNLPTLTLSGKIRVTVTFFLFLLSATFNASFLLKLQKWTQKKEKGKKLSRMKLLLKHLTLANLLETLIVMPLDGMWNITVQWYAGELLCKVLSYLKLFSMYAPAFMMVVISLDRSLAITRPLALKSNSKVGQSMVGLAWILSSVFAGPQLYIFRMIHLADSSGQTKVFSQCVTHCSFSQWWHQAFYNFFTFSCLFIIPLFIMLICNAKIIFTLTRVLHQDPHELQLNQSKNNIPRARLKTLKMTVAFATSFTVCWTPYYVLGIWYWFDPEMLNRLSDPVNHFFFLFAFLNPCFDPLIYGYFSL
Sequence of D(2) dopamine receptor (Homo sapiens) (P14416 whole entry, looked up): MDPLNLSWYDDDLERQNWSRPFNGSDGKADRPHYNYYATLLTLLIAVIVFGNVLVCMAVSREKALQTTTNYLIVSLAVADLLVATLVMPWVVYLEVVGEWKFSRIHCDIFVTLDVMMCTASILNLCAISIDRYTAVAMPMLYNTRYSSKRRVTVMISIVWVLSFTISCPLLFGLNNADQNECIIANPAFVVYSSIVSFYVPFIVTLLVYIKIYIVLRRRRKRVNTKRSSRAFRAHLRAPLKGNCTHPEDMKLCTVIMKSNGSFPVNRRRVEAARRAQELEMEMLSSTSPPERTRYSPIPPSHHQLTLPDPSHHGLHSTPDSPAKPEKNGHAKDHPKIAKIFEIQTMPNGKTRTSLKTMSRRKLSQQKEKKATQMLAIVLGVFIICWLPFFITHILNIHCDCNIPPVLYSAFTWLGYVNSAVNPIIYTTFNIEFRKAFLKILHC

Compound	Potency [1]	Potency [2]	Potency [3]	Potency [4]	Potency [5]	Potency [6]	Potency [7]	Potency [8]	Potency [9]	Potency [10]	Potency [11]	Potency [12]	Potency [13]	Potency [14]	Potency [15]	Potency [16]	Potency [17]	Potency [18]	Potency [19]	Potency [20]
S=C1NCCN1	inactive	inactive	inactive	inactive	inactive	inactive	inactive	inactive	inactive	inactive	inactive	inactive	inactive	inactive	inactive	inactive	inactive	inactive	inactive	
CCOC(=O)C1(c2ccccc2)CCN(CCC(C#N)(c2ccccc2)c2ccccc2)CC1	inactive	inactive	inactive	inactive	inactive	inactive	inactive		inactive	7.93 µM (active)	0.13 µM (active)	inactive	inactive	inactive	inactive	inactive			inactive	inactive
CCCCN(CCCCO)N=O	inactive	inactive	inactive	inactive	inactive	inactive	inactive		inactive	inactive	inactive	inactive	inactive	inactive	inactive	inactive	inactive	inactive	inactive	
CCCCCCCCCCCCCCCC[n+]1ccccc1	29.8 µM (active) [middle of 4 runs]	25.7 µM (active) and 38.9 µM (active) and 17.1 µM (active)	inactive	inactive	inactive	inactive	36.3 µM (active) and 40.2 µM (active) and inactive		45.8 µM (active) and inactive	inactive								inactive	inactive and 60.3 µM (active)	inactive
Clc1ccc(C(c2ccc(Cl)cc2)C(Cl)(Cl)Cl)cc1	38.8 µM (active)	inactive	inactive	inactive	inactive	inactive		inactive	inactive	inactive	inactive	inactive	inactive	inactive	inactive	inactive	inactive	inactive	inactive	inactive
C#CC(C)(C)NC(=O)c1cc(Cl)cc(Cl)c1	inactive	inactive	inactive	inactive	inactive	inactive		inactive	inactive	inactive	inactive	inactive	inactive	inactive	inactive	inactive	inactive	inactive	inactive	
N#CS	inactive	inactive	inactive	inactive	inactive	inactive	inactive	inactive	inactive	inactive	inactive	inactive		inactive	inactive		inactive	inactive	inactive	inactive
O=[N+]([O-])c1ccc([As](=O)(O)O)cc1	inactive	inactive	inactive	inactive	inactive		inactive	inactive	inactive	inactive	inactive	inactive	inactive	inactive		inactive		inactive	inactive	inactive
CCOP(=S)(OCC)Oc1nc(Cl)c(Cl)cc1Cl	inactive	inactive	inactive	inactive	inactive		inactive	inactive	inactive	inactive	inactive	inactive	inactive	inactive			inactive	inactive		inactive
CN(C)C(=S)S	9.89 µM (active) and 607 nM (active) and 27.3 µM (active)	inactive	inactive	inactive			inactive	inactive and 8.08 µM (active)	inactive		inactive	inactive	inactive		inactive	inactive	inactive	inactive	inactive	inactive
BrCc1ccc(Br)cc1	inactive	inactive	inactive	inactive	inactive		inactive	inactive	inactive			inactive	inactive	inactive	inactive	inactive	inactive	inactive	inactive	inactive
O=C(NC(=O)c1c(F)cccc1F)Nc1ccc(Cl)cc1	inactive	inactive	inactive	inactive			inactive	inactive	inactive		inactive	inactive	inactive	inactive	inactive	inactive	inactive		inactive	inactive
CCOP(=S)(OCC)Oc1ccc2c(C)c(Cl)c(=O)oc2c1	inactive	inactive	inactive	inactive		inactive		inactive			inactive	inactive	inactive	inactive			inactive		inactive	
S=c1[nH]c2ccccc2[nH]1	inactive	inactive	inactive	inactive		inactive	inactive	inactive	inactive	inactive	inactive	inactive	inactive	inactive	inactive	inactive	inactive	inactive	inactive	
COC(=O)Nc1nc2ccccc2[nH]1	inactive	inactive	inactive	inactive	inactive	inactive		inactive		9.13 µM (active)	inactive	inactive	inactive	inactive	inactive		inactive	inactive	inactive	inactive
